High-throughput results from PubChem BioAssay.
Only some compounds are listed: those with a hit (about 3.4% of all), similar ones and a draw of the others.
ADAM17 inh: inhibits human ADAM17. P78536. recombinant ADAM17, EDANS/DABCYL FRET peptide cleavage. inhibition, % at 6.95 µM. actives 0.83% (n = 370,000);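 active = inhibition above the mean of compounds lying between control limits plus 3 SD, set per campaign, cut at about 8.5% in these data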;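 also: 0% = DMSO-only wells as the low control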
Target sequence (P78536 215-824 limits assumed): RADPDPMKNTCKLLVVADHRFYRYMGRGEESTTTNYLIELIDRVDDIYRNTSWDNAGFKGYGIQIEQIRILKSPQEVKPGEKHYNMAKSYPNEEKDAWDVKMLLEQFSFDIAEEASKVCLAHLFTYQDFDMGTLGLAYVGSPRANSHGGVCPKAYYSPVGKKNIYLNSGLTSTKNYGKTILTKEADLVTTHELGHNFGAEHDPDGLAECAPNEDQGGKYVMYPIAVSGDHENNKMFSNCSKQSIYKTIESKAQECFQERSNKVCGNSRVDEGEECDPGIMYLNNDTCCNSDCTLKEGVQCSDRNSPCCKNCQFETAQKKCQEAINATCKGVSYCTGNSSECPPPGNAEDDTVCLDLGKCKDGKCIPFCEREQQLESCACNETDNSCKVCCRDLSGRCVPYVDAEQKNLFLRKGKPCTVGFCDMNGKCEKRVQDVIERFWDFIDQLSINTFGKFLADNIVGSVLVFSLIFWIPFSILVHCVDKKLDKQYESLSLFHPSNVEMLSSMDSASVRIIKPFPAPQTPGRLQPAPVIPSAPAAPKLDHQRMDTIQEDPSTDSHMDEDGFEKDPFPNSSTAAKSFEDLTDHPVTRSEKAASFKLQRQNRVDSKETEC
proKLK7 act: proKLK7 (human) activation, primary screen | activation, % at 7 µM | actives 0.9% (n = 370,000) | purified proKLK7, EDANS-DABCYL substrate fluorescence; 100% is mature enzyme control, 0% vehicle;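 active = activation above the mean of all tested compounds plus 3 SD, computed per campaign excluding outliers beyond control limits, cut at about 13% in these data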
sPLA2-III inh: Inhibits HGIII-sPLA2 liposome hydrolysis, primary screen | inhibition, % at 12.2 µM | QFRET BODIPY PC-A2 liposome hydrolysis, fluorescence | Q9NZ20 | actives 0.56% (n = 370,000) | AID 743126;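 active = inhibition above mean plus 3 SD of compounds lying within the high and low control bounds, cut at about 19% in these data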;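 also: 0% = median of test compound wells and 100% = no enzyme DMSO wells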
PLC-gamma1 inh: PLC-gamma1 (human) inhibition, primary screen. inhibition, % at 12.2 µM. actives 0.84% (n = 370,000). purified PLC-gamma1, fluorogenic substrate, fluorescence. P19174. AID 720700; in the data active = inhibition above about 9.5%
PLC-beta3 inh: blocks human PLC-beta3 enzyme activity; Q01970; Purified PLC-beta3, fluorogenic substrate, fluorescence; inhibition, % at 12.2 µM; actives 0.18% (n = 370,000); in the data active = inhibition above about 11%;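 also: 0% = median of compound wells on plate and 100% = full blocker control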
ADAM10 inh: inhibits human ADAM10; O14672; recombinant ADAM10, EDANS/DABCYL FRET peptide cleavage, 3 h; inhibition, % at 7 µM; actives 0.62% (n = 370,000);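 active = inhibition above a per-campaign cutoff equal to the mean of compounds falling between control-based bounds plus 3 SD, cut at about 20% in these data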;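 also: 0% = DMSO wells while the 100% control is not disclosed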
proKLK7 act conf: confirmation of human kallikrein-7 zymogen activators; shares compounds with proKLK7 act; purified proKLK7, EDANS-DABCYL substrate fluorescence; scaled: vehicle 0, mature enzyme 100; activation, % at 7 µM; actives 68% (n = 3,200);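 active = activation, as change over the incubation, above the mean of all tested compounds plus 3 SD, cut at about 13% in these data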
EDANS-DABCYL int: fluorescence interference counter-screen for KLK7 activators; activation, % at 7 µM; shares compounds with proKLK7 act; actives 80% (n = 3,200); EDANS-DABCYL substrate fluorescence interference, no enzyme, 4 h; solvent 0%, active enzyme control 100%;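 active = activation above the all-compound mean plus 3 SD, ignoring values outside control-based bounds, cut at about 4.8% in these data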;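 also: value is the 4 h activation minus the activation read at time zero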
* hit, by the source's call; i = inactive; / = no result shown.

SMILES	ADAM17 inh	proKLK7 act	sPLA2-III inh	PLC-gamma1 inh	PLC-beta3 inh	ADAM10 inh	proKLK7 act conf	EDANS-DABCYL int
CCN(C(=O)c1cc2c(=O)n3ccccc3nc2n1C)C1CCCCC1	i	66.8*	-3.4	i	i	i	65.8*	80.3*
CC(C)N(CCC(=O)c1ccc2ccccc2c1)Cc1ccccc1	-12.8	14.4*	10.5	-7.6	-9.8	-34.1	14.8*	17.9*
C#CCNC(=O)C[C@H]1C[C@@]2(C(=O)OC)C(=C[C@H](C(C)(C)C)O[C@@H]2C)N(Cc2ccc(Cl)cc2Cl)C1=O	3.3	0.1	-2.1	0.9	1.5	8.2	/	/
COc1cccc(C(C)(O)c2nc(-c3ccccc3OC)cs2)c1 (stereo not given)	6.3	-0.5	-17.8	7.5	3.9	11.5	/	/
CC(C)CN1C(=O)[C@@]2(CC(=O)N(C)C2c2ccccc2)c2cc(-n3cc(-c4ccccc4)nn3)ccc21 (stereo not given in full)	2.4	0.0	6.9	1.1	3.7	4.8	/	/
Cc1ccc(C#N)c(SCC(=O)Nc2nccs2)n1	-60.4	130.4*	3.7	i	i	-183.4	209.0*	182.4*
C[C@]12c3[nH]c4cc(-c5ccco5)ccc4c3CCN1C(=O)[C@@H](CC(=O)NCCN1CCOCC1)C[C@@H]2C(=O)N1CCOCC1	-64.0	51.5*	-0.8	-165.7	-213.1	-246.5	35.5*	50.6*
O=C(C1CCCO1)N1CCN(C2=Nc3ccccc3Sc3ccccc32)CC1 (stereo not given)	-0.7	-0.5	3.9	6.5	5.7	0.5	/	/
Cc1ccc(CNC(=O)c2cc(-c3ccccc3C)nn2CC2CC(c3cccnc3)=NO2)cc1 (stereo not given)	3.1	-0.1	-25.9	0.5	-8.3	10.3	/	/
CC(=O)Nc1ccc(NC(=O)C(C)OC(=O)CCN=C2NS(=O)(=O)c3ccccc32)cc1 (stereo not given)	-2.4	-0.6	6.9	-2.2	-3.8	-11.4	/	/
COCC(=O)Nc1ccc(-c2cn3cccnc3n2)cc1	i	25.2*	1.9	i	i	i	62.7*	80.8*
NC(=O)c1ncn([C@@H]2O[C@H](C(=O)N[C@H](Cc3c[nH]c4ccccc34)C(=O)N3CCN(C(=O)N4CCOCC4)CC3)[C@@H](O)[C@H]2O)n1	-5.8	1.0	7.7	-1.3	0.9	-13.3	/	/
Cc1cccc(C2Nc3ccccc3C(=O)N2c2ccccc2)n1 (stereo not given)	-343.0	19.2*	-6.8	i	i	i	40.5*	43.4*
Cc1ccc(/C=N/N2CCN(Cc3ccc(C)cc3)CC2)cc1	-2.2	1.0	-4.0	-0.5	-3.4	0.7	/	/
COC(=O)c1ccc(C(=O)OC)c(NS(C)(=O)=O)c1	-15.3	28.0*	-1.5	-29.5	-45.4	-24.2	21.4*	20.6*
Cc1coc2c(C)c3oc(=O)c(CCC(=O)N[C@@H](C)C(=O)N[C@@H](Cc4ccccc4)C(=O)O)c(C)c3cc12	-120.2	22.6*	-15.3	-261.3	-363.3	-479.8	41.0*	36.5*
CCCCNS(=O)(=O)/C=C/c1cc(C)ccc1CNC(=O)OC(C)(C)C	2.5	0.5	0.9	-1.9	2.7	6.9	/	/
C[C@H](O)[C@@H]1C(=O)N2CCc3c([nH]c4ccccc34)[C@@H]2C[C@@H]1N(C)C(=O)Nc1ccccc1	-448.1	26.5*	-1.0	-445.3	i	i	6.3	6.5*
COC(=O)C1=C(C)N(Cc2ccc(F)cc2)C(=S)NC1c1cccc(Br)c1 (stereo not given)	5.9	0.2	4.7	3.5	-3.4	3.1	/	/
CC(C)(C)OC(=O)N1CC=C2C(C#N)=C(N)C(C#N)(C#N)[C@H](c3cccnc3)[C@H]2C1	-84.0	18.5*	-3.6	-84.4	-101.5	-241.5	37.4*	34.2*
C=CCN(Cc1ccc2c(c1)OCO2)C(C#Cc1ccccc1)c1ccccc1C(F)(F)F (stereo not given)	-5.2	0.4	6.8	-3.3	-2.9	-7.8	/	/
CCOc1ccccc1/C=C/c1nc2ccccc2[nH]c1=O	-395.1	12.9*	1.4	i	i	i	0.6	-1.0
CC(C)(C)c1cc(C(=O)N/N=C/c2ccc(F)cc2)n(-c2ccccc2)n1	-3.4	0.0	10.1	5.4	-0.5	-10.9	/	/
COc1ccc(-c2csc(C(O)(c3ccccc3)C(F)(F)F)n2)cn1 (stereo not given)	3.2	-0.2	-11.6	0.9	-2.2	4.7	/	/
